About 8,200 (2.3%) of roughly 360,000 compounds were called active. The sample holds actives, similar compounds and a random draw of the others, so the mix is not that of the screen. No stated cut-off is given here; in the data, active means inhibition above about 27%; inactive means the rest.
biological target: Fructose-bisphosphate aldolase (Mycobacterium tuberculosis (strain ATCC 25618 / H37Rv)) (UniProt P9WQA3); assay: Mtb FBA enzyme inhibitors, primary screen, biochemical, fluorescence, strain H37Rv (AID 588726);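 further: 0% = vehicle and 100% = reference inhibitor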; conditions: purified M. tuberculosis FBA, fluorescence read-out, at 1 µM, hits give high values
Sequence (P9WQA3 whole entry, looked up): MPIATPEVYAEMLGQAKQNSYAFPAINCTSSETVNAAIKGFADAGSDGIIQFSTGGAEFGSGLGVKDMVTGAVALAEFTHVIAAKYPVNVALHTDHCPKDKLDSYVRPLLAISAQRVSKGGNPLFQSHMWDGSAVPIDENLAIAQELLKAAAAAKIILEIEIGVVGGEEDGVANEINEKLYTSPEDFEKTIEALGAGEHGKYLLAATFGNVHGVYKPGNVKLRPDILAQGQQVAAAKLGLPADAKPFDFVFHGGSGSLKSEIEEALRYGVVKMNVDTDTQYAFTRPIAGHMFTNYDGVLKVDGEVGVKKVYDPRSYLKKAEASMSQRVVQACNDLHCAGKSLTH

Compound	inhibition
Cc1nc2c(-c3ccccc3)c(C)[nH]n2c(=O)c1Cl	47.5% (active)
COc1ccc(C=C(C#N)C#N)c(CSc2ccccn2)c1	1.22% (inactive)
COc1ccc(-c2cc(=O)oc3cc(OCC(=O)N[C@@H](Cc4c[nH]c5ccccc45)C(=O)O)ccc23)cc1	6.63% (inactive)
COc1cc(NC(=O)c2ccccc2NS(=O)(=O)c2ccc(Cl)s2)cc(OC)c1	2.51% (inactive)
O=C(COc1ccc2oc3c(c2c1)CCCC3)Nc1ccccn1	1.77% (inactive)
Cc1ccc(NC(=O)CCCNC(=O)c2ccc(Cl)cc2)cc1S(=O)(=O)N1CCOCC1	1.07% (inactive)
COc1ccc(C(=O)OCC(=O)NC(=O)CCSc2ccccc2)cc1	-0.72% (inactive)
O=C(COC(=O)c1ccc2ncsc2c1)Nc1ccc(Cl)cc1	0.06% (inactive)
CN(C(=O)COc1ccccc1)c1nnc(-c2ccncc2)s1	53.2% (active)
O=C(COc1cc2oc(=O)c3c(c2cc1Cl)CCC3)NCCCN1CCOCC1	6.36% (inactive)
C[C@@H]1CN([C@@H](C)CO)C(=O)c2c(c3ccccc3n2C)-c2ccccc2CO[C@H]1CN(C)C(=O)C1CC1	2.36% (inactive)
Cc1oc(-c2ccccc2F)nc1CS(=O)CC(=O)NCCN1CCCCC1C (stereo not drawn)	-1.66% (inactive)
CCOC(=O)c1cc2c(=O)n3ccccc3nc2n(CC(C)C)c1=NC(=O)c1c(-c2c(F)cccc2Cl)noc1C	13.1% (inactive)
Cc1noc(C)c1COC(=O)COc1ccc(-c2ccccc2)cc1	-1.21% (inactive)
CC(=O)c1cc2c(cc1NC(=O)CN1CCCCCC1)OCO2	0.04% (inactive)
Cc1nc2nc(SCC(=O)Nc3cccc(F)c3)[nH]c2cc1Br	-2.16% (inactive)
Cc1cc(=O)oc2cc(OC(C)C(=O)NCCc3ccc(S(N)(=O)=O)cc3)ccc12 (stereo not drawn)	20.4% (inactive)
O=c1[nH]c(CN2CCOCC2)nc2scc(-c3ccccc3)c12	-0.65% (inactive)
CCc1n[nH]c(=S)n1/N=C/c1c[nH]c2ccc(Br)cc12	4.89% (inactive)
Cc1ccc(NC(=O)CN(C)C(=O)COC(=O)c2nccnc2N)cc1	88.8% (active)
CCOC(=O)c1c(C)oc2cc(Br)c(OCC(N)=O)cc12	5.33% (inactive)
O=C(c1ccc(Cl)cc1)N1N=C(c2ccccn2)CC1(O)C(F)(F)F (stereo not drawn)	4.39% (inactive)
O=C(O)/C=C/c1cn(-c2ccccc2)nc1-c1cccs1	57.3% (active)
Cc1ccc(OCC(=O)Nc2ccc3oc(=O)ccc3c2)cc1C	1.09% (inactive)
Cc1nc2scc(-c3cccs3)c2c(=O)n1N	-0.89% (inactive)

Compound	inhibition
COc1cccc(CNC(=O)C(=O)NCCC2CCCCN2S(=O)(=O)c2ccc(C)cc2)c1 (stereo not drawn)	1.18% (inactive)
CCN(CC(=O)Nc1cc(Cl)ccc1C)C(=O)CSCc1ccccc1	1.52% (inactive)
COC(=O)c1c(NC(=O)CN2C(=O)NC(CCc3ccccc3)C2=O)sc2c1CCCCC2 (stereo not drawn)	-0.99% (inactive)
CCCc1cc(=O)oc2c(C)c(OC(C)C(=O)NCC(O)c3ccccc3)ccc12 (stereo not drawn)	18.1% (inactive)
CSc1cccc(NC(=O)C2CCCN2S(=O)(=O)c2ccc3c(c2)CCC(=O)N3)c1 (stereo not drawn)	1.45% (inactive)
Cc1csc(NC(=O)C2CCN(S(=O)(=O)c3ccccc3)CC2)n1	-1.66% (inactive)
Cc1cc(C)n(-c2nc(O)cc(=O)[nH]2)n1	-2.32% (inactive)
O=c1c2[nH]c3ccc(Cl)cc3c2ncn1Cc1ccccn1	-2.42% (inactive)
CCCSc1ncccc1C(=O)O	0.16% (inactive)
COc1ccc(-c2c(-c3cc(OC)cc(OC)c3)n(C)c3ccc(-c4ccn[nH]4)cc23)cc1	41.1% (active)
Cc1ccsc1C1C(C#N)=C(N)OC2=C1C(=O)CC(C)(C)C2 (stereo not drawn)	5.8% (inactive)
O=C(OCC(=O)N(CCc1ccccc1)Cc1ccccc1)c1ccccc1[N+](=O)[O-]	-2.21% (inactive)
CCOC(=O)c1ccn(-c2nc(-c3ccco3)cc(C(F)(F)F)n2)n1	10.6% (inactive)
C=CCNC(=O)c1ccc2c3n(nc2c1)-c1ccc(C)cc1CO3	46.8% (active)
Nc1c(-c2ccc(F)cc2)cnc2ncnn12	1.26% (inactive)
Cc1ccccc1N1C(=O)C(Oc2ccc(Cl)cc2)C1CNCC1CCCO1 (stereo not drawn)	-3.19% (inactive)
C=CCO/N=C/C1=C(O)C(C(=O)OC)C(C)(C)CC1=O (stereo not drawn)	0.55% (inactive)
CCOC(=O)c1cnc(COc2ccccc2Cl)[nH]c1=O	3.61% (inactive)
COc1ccc2nc(Nc3nc4cc5c(cc4s3)OCCO5)sc2c1	58.2% (active)
Cc1nnc(NC2=NCCCCC2)o1	2.72% (inactive)
Cn1cnnc1Sc1ccc(CN2CCN(C3CCCC3)C(CCO)C2)o1 (stereo not drawn)	-0.65% (inactive)
CCOC(=O)COc1cc(OCC(=O)OCC)c2c(=O)cc(-c3ccccc3)oc2c1	39.2% (active)
CC=CCn1c(SCCCc2ccccc2)nc2c1c(=O)[nH]c(=O)n2C	4.11% (inactive)
Cc1ccc2cc(C#N)c(NCCNC(=S)NCCCN3CCOCC3)nc2c1	11.2% (inactive)
Cc1ccc(F)c(S(=O)(=O)NC(=O)C2(C)CCN2C(=O)c2ccco2)c1 (stereo not drawn)	-2.4% (inactive)

Compound	inhibition
Cc1nc2nc(COc3ccccc3)[nH]n2c(=O)c1Cc1ccccc1	1.84% (inactive)
CSCC(=O)N1CCCC(C(=O)c2cc(F)ccc2F)C1 (stereo not drawn)	-1.12% (inactive)
Oc1ccc(Br)cc1C=Nc1ccc2[nH]ncc2c1	39.7% (active)
N#Cc1c(N2CCCCC2)nc(N)c2c(N)nc(SCC(=O)O)cc12	29.2% (active)
CCOCCCNC(=O)c1c[nH]c2cc(C)ccc2c1=O	4.52% (inactive)
CC1(C)CC(=O)C=C(c2ccc(COC(=O)c3cc(F)cc(F)c3)cc2)C1=O	-0.96% (inactive)
COc1ccc(C2CC(c3cccs3)=NN2c2ccccc2)cc1 (stereo not drawn)	74% (active)
CCCCN(C)CCC(=O)Nc1ccc(Cl)cc1	0.51% (inactive)
COc1ccc(-c2cc(C(=O)N(C)Cc3ccccc3)c3ccccc3n2)cc1	69.9% (active)
CC(C)(C)NC(=O)NC(=O)COC(=O)C1(C)CC1(Cl)Cl (stereo not drawn)	0.89% (inactive)
CN1CCN(c2ccc([N+](=O)[O-])c(Sc3nc4ccccc4[nH]3)c2)CC1	-3.38% (inactive)
COC(=O)c1ccccc1NC(=O)CN(Cc1ccccc1)S(C)(=O)=O	5.21% (inactive)
CN(C(=O)C1CCOC1)c1nnc(-c2cccnc2)s1 (stereo not drawn)	-7.08% (inactive)
Cc1nc2ccc(NC(=S)N3CCC(C)CC3)cc2nc1C	5.9% (inactive)
Clc1ccc(CSc2nnc([C@@H]3CCCN3)o2)cc1	4.22% (inactive)
CCCc1cc(=O)oc2c(C)c(OCC(=O)NCc3ccccn3)ccc12	0.52% (inactive)
O=C(NCCCN1CCOCC1)c1cnn2c(-c3ccccc3)cc(-c3ccccc3)nc12	34.3% (active)
O=C(COc1ccc2ccc(=O)oc2c1)NCC(O)c1ccccc1 (stereo not drawn)	15.9% (inactive)
COc1ccc(CCN(Cc2cc3cccc(C)c3[nH]c2=O)C(=O)N2CCCC2)cc1OC	0.64% (inactive)
CCOc1ccc2nc(NCCNS(=O)(=O)c3ccccc3)c(C#N)cc2c1	40.1% (active)
Cc1cc(S(=O)(=O)c2cc3ccc(O)c(C)c3oc2=O)ccc1F	72.4% (active)
COc1cc(Br)cc(/C=N/c2ncn[nH]2)c1O	-0.39% (inactive)
O=C(NC1CCN(Cc2ccccc2)CC1)c1ccc(Oc2cc(Cl)cc(Cl)c2)o1	1.42% (inactive)
CN(Cc1ccc(C(F)(F)F)cc1)C(=O)[C@H]1O[C@@H](n2cnc3c(N)ncnc32)[C@H](O)[C@@H]1O	-0.98% (inactive)
Cc1cccc(C(=O)Nc2ccc3c(c2)C(=O)N(CC(C)C)C3=O)c1	8.31% (inactive)

Compound	inhibition
CCSC1(SCC)N=C(N)C2(C#N)C(c3ccccc3)NC(C)=CC12C#N (stereo not drawn)	4.9% (inactive)
COc1cccc(-c2sc3ccc(OC)cc3c2-c2ccc(OCCN3CCCCC3)cc2)c1	0.81% (inactive)
CCCc1cc(=O)[nH]c(SCc2cc(=O)oc3c(C)c(C)ccc23)n1	-1.06% (inactive)
CCOC(=O)CN(C(=O)COc1nc(C)cc(C)c1C#N)c1ccc(Cl)cc1	0.17% (inactive)
CCn1c(SCC(=O)Nc2nc(C)cs2)nnc1C(C)NC(=O)c1ccccc1 (stereo not drawn)	0.82% (inactive)
Cc1ccc(N(CC(=O)NC2CCCCC2)C(=O)CCCC(=O)Nc2ccccn2)c(C)c1	3.51% (inactive)
CC1=C(C(=O)OC2CCCCC2)C(c2cccnc2)n2ncnc2N1 (stereo not drawn)	1.05% (inactive)
CC(C)(C)N1CC(c2nc3ccccc3n2Cc2ccc(F)cc2)CC1=O (stereo not drawn)	-9.37% (inactive)
Cc1ccc(N2C(=O)C3N=NN(CC(=O)N4N=C(c5cccc6ccccc56)CC4c4ccccc4)C3C2=O)cc1 (stereo not drawn)	11.4% (inactive)
COc1cccc(C(=O)Nc2ccc3nc4n(c(=O)c3c2)CCCCC4)c1	0.68% (inactive)
CC(=O)Nc1ccc(S(=O)(=O)NCC(=O)OCc2cc(=O)oc3ccc4ccccc4c23)cc1	124% (active)
Cc1ccc2[nH]c(=O)c(COC(=O)c3ccccn3)cc2c1	1.82% (inactive)
COc1cccc(NC(=O)CN(C)C(=O)/C=C/c2cc(OC)ccc2OC)c1	57.2% (active)
CN1C(C(=O)NCc2ccco2)CC2Cn3c(nc4ccccc43)C21 (stereo not drawn)	2.79% (inactive)
Cc1nn2c(c1-c1ccccc1)N=C(c1ccco1)CC2c1ccccc1 (stereo not drawn)	-3.5% (inactive)
CC1CCCN(C(=O)c2cc(-c3ccco3)nc3ccccc23)C1 (stereo not drawn)	114% (active)
CC1CCN(C(=O)Cn2nnnc2CN2CCOCC2)CC1	-0.01% (inactive)
CCCc1cc(=S)n2c([nH]c3ccccc32)c1C#N	14.3% (inactive)
COc1ccc(-c2c(C(C)=O)c(C)nc3sc4c(=O)n(-c5ccc(C)cc5)nnc4c23)cc1	3.94% (inactive)
Oc1ccccc1C1=NN(c2ccccc2)C(c2ccccc2)C1 (stereo not drawn)	72.4% (active)
Cc1nc(NCc2ccccc2)c(C(N)=O)c2c1COC(C)(C)C2	22.3% (inactive)
COCCNC(=O)c1ccc2nc(Cc3ccc(OC)c(OC)c3)oc2c1	2.67% (inactive)
CCOC(=O)Cc1csc(SCc2cc(=O)oc3cc(O)ccc23)n1	2.87% (inactive)
